Measured values: PubChem BioAssay (EPA / NIEHS)
Several values for one entry are separate records, joined by “and”; a condition that tells them apart may be missing. Equal values may be shown once. Results filed as inconclusive are left out. A structure can be active in one record and inactive in another. Activity calls are given as the source filed them. How the source made its calls, unless noted: active means hit-call score of the fitted dose curve at least 0.9, where 1 is the maximum; inactive means score below 0.9.

Experiments:
CD69, CD69 (gene 969) = test: BSK_SAg_CD69: BioMAP Diversity Plus: SAg Assay for CD69 Biomarker Activity (AID 2283089); settings: primary human HUVEC with PBMC; actives raise or lower the signal;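 on AC50: cell surface CD69 protein quantified by ELISA with fluorescence detection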
Summary of the method: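 Values derive from bidirectional fitting relative to DMSO vehicle. Cells: umbilical vein endothelium plus peripheral blood mononuclear cells, treated 24 h before fluorescent ELISA for CD69.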

[1] = read-out: Monocyte Chemoattractant Protein-1 (MCP1), CCL2 (gene 6347); test: BSK_SAg_MCP1: BioMAP Diversity Plus: SAg Assay for Monocyte Chemoattractant Protein-1 (MCP1) Biomarker Activity (AID 2283090); settings: primary human HUVEC with PBMC; actives raise or lower the signal
Summary of the method: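 Values derive from bidirectional fitting of ELISA-measured MCP1 against DMSO controls. Readings were taken 24 h after dosing human vascular endothelial cells co-cultured with peripheral blood mononuclear cells under superantigen stimulation.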

[2] = read-out: E-selectin (Homo sapiens) (UniProt P16581); test: BSK_SAg_Eselectin: BioMAP Diversity Plus: SAg Assay for Eselectin Biomarker Activity (AID 2283091); settings: primary human HUVEC with PBMC; actives raise or lower the signal
Summary of the method: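 Co-culture: HUVEC + PBMC. Dose compound; 24 h. ELISA for E-selectin. Bidirectional fit vs DMSO.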

[3] = read-out: Monokine induced gamma interferon (MIG), CXCL9 (gene 4283); test: BSK_SAg_MIG: BioMAP Diversity Plus: SAg Assay for Monokine induced gamma interferon (MIG) Biomarker Activity (AID 2283092); settings: primary human HUVEC with PBMC; actives raise or lower the signal
Summary of the method: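 Values reflect bidirectional fitting of ELISA-measured MIG against DMSO vehicle, taken 24 h after dosing of a co-culture of human umbilical vein endothelial cells and peripheral blood mononuclear cells.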

[4] = BSK_SAg_PBMCCytotoxicity: PBMC Cytotoxicity Assessment in the BioMAP Diversity Plus: SAg Assay (AID 2283093); settings: primary human HUVEC with PBMC;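 further: PBMC viability measured as Alamar Blue reduction fluorescence at 546/580 nm; fitted both ways against DMSO so a hit may be loss or gain of signal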;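 on AC50: PBMC superantigen activated with SEB plus TSST-1 one hour after compound addition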
Summary of the method: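 Alamar Blue reduction (6 h, ex/em 546/580 nm) read after 90 h culture of PBMC pre-dosed 1 h then stimulated with SEB plus TSST-1, 20 ng/mL each. Gain or loss of signal fitted relative to DMSO.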

[5] = read-out: Interleukin-8 (IL8), CXCL8 (gene 3576); test: BSK_SAg_IL8: BioMAP Diversity Plus: SAg Assay for Interleukin-8 (IL8) Biomarker Activity (AID 2283094); settings: primary human HUVEC with PBMC; actives raise or lower the signal
Summary of the method: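 HUVEC/PBMC co-culture, 24 h post-dose; IL-8 by ELISA. Gain or loss of signal fitted bidirectionally vs DMSO baseline.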

[6] = BSK_SAg_Proliferation: Cell Proliferation Assessment in the BioMAP Diversity Plus: SAg Assay (AID 2283095); settings: primary human HUVEC with PBMC;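 further: relative cell number as total protein by SRB absorbance in sub-confluent culture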
Summary of the method: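 HUVEC/PBMC co-culture, 96-well. TCA-fixed (10%), 0.1% SRB stain, A560 at 96 h. Protein content used as viability readout; bidirectional fitting vs DMSO control.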

[7] = BSK_SAg_SRB: Viability Assessment in the BioMAP Diversity Plus: SAg Assay (AID 2283096); settings: primary human HUVEC with PBMC;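 further: cells read one day after compound addition; hits may be either gain or loss of signal compared with DMSO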
Summary of the method: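 SRB absorbance at 560 nm served as the viability read-out. Cells (HUVEC plus peripheral blood mononuclear cells) were TCA-fixed and stained 24 h post-dosing; activity fitted in both directions against DMSO controls.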

[8] = molecular target: human CYP19A1, CYP19A1 (gene 1588) (UniProt P11511); test: NVS_ADME_hCYP19A1: NovaScreen (NVS) CYP450-related Enzyme Activity (ADME) Assay for human CYP19A1 (AID 2283098; active means hit-call score of the fitted dose curve at least 0.9, where 1 is the maximum)
Summary of the method: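 Primary testing was in duplicate at a single 10 uM concentration, with actives followed up in concentration-response series. Fluorescence read-out of recombinant enzyme activity at 0.5 h, cell-free. Acetonitrile was the negative-control baseline.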

[9] = molecular target: human CYP2A6, CYP2A6 (gene 1548) (UniProt P11509); test: NVS_ADME_hCYP2A6: NovaScreen (NVS) CYP450-related Enzyme Activity (ADME) Assay for human CYP2A6 (AID 2283099; active means hit-call score of the fitted dose curve at least 0.9, where 1 is the maximum)
Summary of the method: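 Fluorescent substrate turnover by recombinant CYP2A6 (insect cell source), 0.5 h read. Screen: 10 uM, duplicate; threshold hits (e.g. 30% inhibition) → singleton concentration-response, top 20 uM. Positive and negative controls on every plate.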

Measured: AC50

Sequence of E-selectin (Homo sapiens) (P16581 whole entry, looked up): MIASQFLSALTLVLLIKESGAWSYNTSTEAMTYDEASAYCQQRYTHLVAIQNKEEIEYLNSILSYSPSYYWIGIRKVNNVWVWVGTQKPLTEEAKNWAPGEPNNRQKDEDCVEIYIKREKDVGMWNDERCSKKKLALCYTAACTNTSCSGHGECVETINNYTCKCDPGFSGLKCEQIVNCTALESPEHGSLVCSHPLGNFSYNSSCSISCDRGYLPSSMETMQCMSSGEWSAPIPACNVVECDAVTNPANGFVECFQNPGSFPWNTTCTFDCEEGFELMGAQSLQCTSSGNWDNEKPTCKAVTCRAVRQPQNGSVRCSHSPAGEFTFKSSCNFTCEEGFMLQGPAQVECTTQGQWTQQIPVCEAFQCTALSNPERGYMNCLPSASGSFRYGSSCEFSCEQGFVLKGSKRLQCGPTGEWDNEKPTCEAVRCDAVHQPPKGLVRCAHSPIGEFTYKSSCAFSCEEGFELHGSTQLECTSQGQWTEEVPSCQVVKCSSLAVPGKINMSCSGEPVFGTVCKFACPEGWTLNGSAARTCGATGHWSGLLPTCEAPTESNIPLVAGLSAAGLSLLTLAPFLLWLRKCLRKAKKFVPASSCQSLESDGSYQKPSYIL
Sequence of human CYP19A1, CYP19A1 (gene 1588) (P11511 whole entry, looked up): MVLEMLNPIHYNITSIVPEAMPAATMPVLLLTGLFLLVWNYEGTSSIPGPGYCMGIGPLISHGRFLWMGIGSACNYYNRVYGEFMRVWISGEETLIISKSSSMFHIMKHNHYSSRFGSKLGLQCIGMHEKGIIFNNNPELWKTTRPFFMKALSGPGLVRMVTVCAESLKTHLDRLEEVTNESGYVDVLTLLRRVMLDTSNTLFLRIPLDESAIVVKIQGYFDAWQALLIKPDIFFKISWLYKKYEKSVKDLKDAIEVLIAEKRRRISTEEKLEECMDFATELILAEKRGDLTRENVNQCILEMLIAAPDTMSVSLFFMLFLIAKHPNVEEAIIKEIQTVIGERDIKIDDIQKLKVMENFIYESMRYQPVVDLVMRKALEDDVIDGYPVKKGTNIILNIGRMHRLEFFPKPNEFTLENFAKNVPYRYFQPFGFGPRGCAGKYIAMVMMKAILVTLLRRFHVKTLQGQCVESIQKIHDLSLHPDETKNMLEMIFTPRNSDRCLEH
Sequence of human CYP2A6, CYP2A6 (gene 1548) (P11509 whole entry, looked up): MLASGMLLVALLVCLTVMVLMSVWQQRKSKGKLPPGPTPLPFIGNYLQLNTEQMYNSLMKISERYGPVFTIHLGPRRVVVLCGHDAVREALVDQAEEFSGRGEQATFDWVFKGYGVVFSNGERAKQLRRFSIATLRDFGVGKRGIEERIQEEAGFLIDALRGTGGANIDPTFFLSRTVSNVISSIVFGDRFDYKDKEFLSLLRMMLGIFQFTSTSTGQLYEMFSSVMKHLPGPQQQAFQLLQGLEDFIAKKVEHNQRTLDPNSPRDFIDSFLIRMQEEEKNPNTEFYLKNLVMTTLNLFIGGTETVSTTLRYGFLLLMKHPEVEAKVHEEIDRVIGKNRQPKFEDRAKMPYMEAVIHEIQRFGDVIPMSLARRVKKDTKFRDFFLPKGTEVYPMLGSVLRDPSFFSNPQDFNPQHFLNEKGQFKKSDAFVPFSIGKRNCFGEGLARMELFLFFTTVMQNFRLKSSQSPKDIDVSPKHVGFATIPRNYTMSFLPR

CCOc1ccc(C(C)(C)COCc2cccc(Oc3ccccc3)c2)cc1
active: [6] 20 µM
not listed: [9]
inactive: all other assays above

CCCCC(CC)COC(=O)c1c(Br)c(Br)c(Br)c(Br)c1C(=O)OCC(CC)CCCC (stereo not drawn)
inactive: CD69, CD69 (gene 969) | [1] | [2] | [3] | [5] | [6]

CC(C)Nc1ccc(Nc2ccccc2)cc1
active: CD69, CD69 (gene 969) 3.37 µM | [1] 6.2 µM | [2] 5.98 µM | [3] 9.5 µM | [4] 0.016 µM | [5] 5.34 µM | [6] 0.0375 µM

O=C(O)C(F)(F)OC(F)(F)C(F)(F)OC(F)(F)C(=O)O
not listed: [7] | [8] | [9]
inactive: all other assays above

OCC(F)(F)OC(F)(F)C(F)(F)OC(F)(F)CO
not listed: [4] | [8] | [9]
inactive: all other assays above

CC(O)C(F)(F)C(F)(F)F (stereo not drawn)
inactive: CD69, CD69 (gene 969) | [1] | [2] | [3] | [5] | [6]

OCC(F)(F)OC(F)(F)C(F)(F)OC(F)(F)C(F)(F)OC(F)(F)CO
active: CD69, CD69 (gene 969) 12.9 µM | [1] 10.3 µM | [2] 38.3 µM and 42.9 µM | [5] 17.9 µM
inactive: CD69, CD69 (gene 969) | [1] | [3] | [5] | [6] | [7]

Cc1ccc([N+](=O)[O-])cc1C
not listed: [7] | [9]
inactive: all other assays above

C=CC(=O)OCC(F)(F)C(F)F
inactive: [4] | [7]
active: CD69, CD69 (gene 969) 38.5 µM and 30 µM | [1] 34.3 µM and 20.4 µM | [2] 30.4 µM and 17.6 µM | [3] 53.5 µM and 45.4 µM | [4] 15.1 µM | [5] 20.7 µM and 9.88 µM | [6] 13.4 µM and 6.25 µM

OCC(F)(F)OC(F)(F)C(F)(F)OC(F)(F)C(F)(F)OC(F)(F)F
active: CD69, CD69 (gene 969) 24.4 µM and 45.7 µM | [1] 45.9 µM and 24.8 µM | [2] 39.4 µM and 45.2 µM | [5] 43.9 µM and 43.4 µM | [6] 39 µM and 21 µM
inactive: [3]

CCOP(=S)(S)OCC
not listed: [7] | [8] | [9]
inactive: all other assays above

NC(=O)C(F)(F)C(F)(F)F
inactive: CD69, CD69 (gene 969) | [1] | [2] | [3] | [5] | [6]

ClC(Cl)c1ccccc1
inactive: CD69, CD69 (gene 969) | [1] | [2] | [3] | [5] | [6]

CC(C)(C)c1ccccc1OP(=O)(Oc1ccccc1)Oc1ccccc1
active: CD69, CD69 (gene 969) 27.5 µM | [1] 27.7 µM | [2] 20 µM | [3] 34.6 µM | [5] 20 µM | [6] 10.8 µM

O=P(OCC(Br)CBr)(OCC(Br)CBr)OCC(Br)CBr (stereo not drawn)
not listed: [8] | [9]
inactive: all other assays above

O=C(O)C1C(C(=O)O)C2(Cl)C(Cl)=C(Cl)C1(Cl)C2(Cl)Cl (stereo not drawn)
not listed: [7] | [8]
inactive: all other assays above

N#Cc1cc([N+](=O)[O-])ccc1N
not listed: [8] | [9]
inactive: all other assays above

CC(Cl)(Cl)C(=O)O
inactive: CD69, CD69 (gene 969) | [1] | [2] | [3] | [5] | [6]

CC(Cl)CN(C)C (stereo not drawn)
active: [1] 0.0162 µM | [2] 20 µM | [6] 20 µM
not listed: [8] | [9]
inactive: all other assays above
